FBW7 act: human FBW7 E3 ligase activation, primary screen | Q969H0 | AlphaScreen FBW7–phospho-cyclin E peptide binding, activator screen | normalized activity (activation), % at 26.1 µM | 650,000 compounds, 0.13% hits | AID 1259310; in the data active means normalized activity above about 1.9%;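 further: purified mutant Fbw7 with reduced substrate affinity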
TEAD-YAP block: TEAD-YAP interaction inhibition; 640,000 compounds, 1.4% hits; inhibition, % at 9.12 µM; HEK-TIYL cells, TEAD-Gal4/YAP UAS-luciferase luminescence; in the data active means inhibition above about 32%;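 further: 0% = median of test compound wells and 100% = reference inhibitor wells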
MITF primary: inhibitors of human MITF | AlphaScreen MITF homodimerization, bead proximity signal | 650,000 compounds, 0.91% hits | inhibition, % at 2.6 µM | O75030; in the data active means inhibition above about 50%;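 further: 0% = vehicle wells with protein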
GPR151 ag: activates the human receptor GPR151. Q8TDV0. PathHunter beta-arrestin GPR151 cells, luminescence. activation, % at 11.2 µM. 650,000 compounds, 1% hits. AID 1508602; in the data active means activation above about 4.9%;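 further: 0% = median of compound wells and 100% = cells with positive control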
Target sequence (Q8TDV0 whole entry, looked up): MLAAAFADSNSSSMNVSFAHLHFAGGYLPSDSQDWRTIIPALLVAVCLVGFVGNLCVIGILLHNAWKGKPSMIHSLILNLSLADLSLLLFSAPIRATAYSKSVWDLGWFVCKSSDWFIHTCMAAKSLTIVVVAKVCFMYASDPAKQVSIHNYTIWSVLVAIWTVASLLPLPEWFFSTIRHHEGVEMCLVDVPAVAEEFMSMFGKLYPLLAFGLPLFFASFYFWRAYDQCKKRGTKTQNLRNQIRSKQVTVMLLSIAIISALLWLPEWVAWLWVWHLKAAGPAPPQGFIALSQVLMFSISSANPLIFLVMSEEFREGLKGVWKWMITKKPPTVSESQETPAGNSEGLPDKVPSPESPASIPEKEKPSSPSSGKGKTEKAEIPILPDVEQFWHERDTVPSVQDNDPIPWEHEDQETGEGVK
GPR151 conf act: human GPR151 activation, confirmation screen; 6,700 tested, under 10 active; activation, % at 11.2 µM; shares compounds with GPR151 ag; GPR151 PathHunter beta-arrestin cells, luminescence, 90 min; % of EA-reagent control over plate median; AID 1508609;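 active means mean percent activation across replicates above the confirmation screen cutoff of 4.91%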
GPR119 counter: activates human GPR119 in a GPR151 counter-screen; shares compounds with GPR151 ag; GPR119 PathHunter beta-arrestin cells, luminescence, 90 min; 0 = compound-well median, 100 = enzyme-acceptor control; activation, % at 11.2 µM; 6,700 compounds, 0.3% hits;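 active means mean percent activation in the counterscreen above 29.09%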;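 further: counterscreen on off-target GPR119 to flag nonselective hits from the GPR151 activator screen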
Starred values were filed as active, the others as inactive. An excerpt weighted towards active compounds, which were near 3.5% of everything screened.

For COc1ccc(Nc2nc(C)cc(NCC3CCCO3)n2)cc1 (stereo not drawn) the results were FBW7 act 0, TEAD-YAP block 0, MITF primary 4 and GPR151 ag 2.
CC(=O)Nc1cccc(NC(=O)COc2cccc3ccc(N4CCCC4)nc23)c1 was read as FBW7 act 0, TEAD-YAP block 31, MITF primary 19, GPR151 ag 5.3*, GPR151 conf act 0 and GPR119 counter 7.
COCCCN1C(=O)c2ccc(C(=O)Oc3ccc(C(C)(C)C)cc3)cc2C1=O was read as FBW7 act 1, TEAD-YAP block 3, MITF primary 8, GPR151 ag 5.2*, GPR151 conf act 1 and GPR119 counter -3.
For CCOC(=O)C(N)CSC1CCCCO1 (stereo not drawn) the results were FBW7 act 0, TEAD-YAP block -5, MITF primary 35, GPR151 ag 8.2*, GPR151 conf act 0 and GPR119 counter -1.
CCNC(=S)NCCc1ccc(Cl)cc1 was read as FBW7 act 0, TEAD-YAP block -22, MITF primary 11, GPR151 ag 5.5*, GPR151 conf act 0 and GPR119 counter 3.
CCOc1ccc(NC2=CC(=O)C=CC2=O)cc1 was read as FBW7 act 0, TEAD-YAP block 8, MITF primary 26, GPR151 ag 5.8*, GPR151 conf act 0 and GPR119 counter -2.
Screening Cc1cc(-c2ccccc2)nc(N2CCC(C(=O)NCc3cccs3)CC2)n1 returned FBW7 act 0, TEAD-YAP block -7, MITF primary -16, GPR151 ag 10*, GPR151 conf act 0 and GPR119 counter 13.
For O=C1C(C=Nc2ccc(F)cc2)=C(O)c2ccccc21 the results were FBW7 act 0, TEAD-YAP block 12, MITF primary 4 and GPR151 ag -2.
COc1ccc(Br)cc1CN1CCN(Cc2c[nH]c3ccccc23)CC1 was read as FBW7 act 0, TEAD-YAP block 13, MITF primary 30 and GPR151 ag 1.
Screening O=C1C[C@@H](c2ccccc2)Oc2cc(O)cc(O)c21 returned FBW7 act 0, TEAD-YAP block -21, MITF primary -13 and GPR151 ag -3.
`COc1ccc(C(=O)OCC(=O)c2ccc([N+](=O)[O-])cc2)cc1` gave FBW7 act 0, TEAD-YAP block 5, MITF primary 1 and GPR151 ag 0.
For CCC(C)NC(=O)C1C2C(=O)N(Cc3ccccc3)CC23C=CC1(C)O3 (stereo not drawn) the results were FBW7 act 0, TEAD-YAP block 8, MITF primary 9, GPR151 ag 8.7*, GPR151 conf act 0 and GPR119 counter -8.
Screening Cn1c(SCC(=O)c2cccc(Br)c2)nnc1-c1ccccn1 returned FBW7 act 0, TEAD-YAP block -2, MITF primary -2, GPR151 ag 4.9*, GPR151 conf act 0 and GPR119 counter 2.
CCOC(=O)c1c(NC(=O)CSc2nnc(CNC(=O)c3cccc(F)c3)n2-c2ccc([N+](=O)[O-])cc2)sc2c1CCCCC2 was read as FBW7 act 0, TEAD-YAP block -3, MITF primary -1, GPR151 ag 5.5*, GPR151 conf act 0 and GPR119 counter -1.
C/C(=N\Nc1nnc2c(n1)[nH]c1ccccc12)c1ccc([N+](=O)[O-])cc1 was read as FBW7 act 0, TEAD-YAP block -26, MITF primary 7, GPR151 ag 5.9*, GPR151 conf act 0 and GPR119 counter -16.
For COC(=O)c1c(OCC2CCCCO2)cc(=O)n2c1CCN(Cc1ccc(CO)o1)CC2 (stereo not drawn) the results were FBW7 act 0, TEAD-YAP block -1, MITF primary 4 and GPR151 ag 0.
Screening COc1cccc(-c2cc(C(=O)N3CCOCC3)c3ccccc3n2)c1 returned FBW7 act 0, TEAD-YAP block 11, MITF primary -2 and GPR151 ag 0.
For NS(=O)(=O)c1ccc(CCNC(=O)c2ccccc2Oc2ccccc2)cc1 the results were FBW7 act -1, TEAD-YAP block -1, MITF primary -8, GPR151 ag 6.7*, GPR151 conf act -1 and GPR119 counter -4.
Screening c1ccc2c(CN3CCOCC3)cccc2c1 returned FBW7 act 0, TEAD-YAP block 8, MITF primary 38 and GPR151 ag 0.
`O=C(Nc1ccccc1C(=O)N1CCOCC1)c1ccc(-c2ccccc2)cc1` gave FBW7 act 1, TEAD-YAP block 9, MITF primary 9 and GPR151 ag 0.
CCOC(=O)c1sc(NC(=O)CSc2nnc(CNC(=O)c3ccco3)n2-c2ccccc2OC)c(C(=O)OCC)c1C was read as FBW7 act 0, TEAD-YAP block 5, MITF primary -2, GPR151 ag 8.7*, GPR151 conf act -1 and GPR119 counter -13.
COc1ccc(S(=O)(=O)/N=C2/NC(=O)/C(=C\c3ccco3)S2)cc1 was read as FBW7 act 0, TEAD-YAP block 6, MITF primary 14, GPR151 ag 7.4*, GPR151 conf act -1 and GPR119 counter -1.
`Cc1cccc(C)c1-n1c(SCc2ccccc2F)nc2c(sc(=S)n2CCc2ccccc2)c1=O` gave FBW7 act 0, TEAD-YAP block -5, MITF primary -13 and GPR151 ag 1.
Screening CCOC(=O)c1cnc2c(OC)cccc2c1NCC1CCCN1CC (stereo not drawn) returned FBW7 act 0, TEAD-YAP block 6, MITF primary -12 and GPR151 ag 1.
Screening COC(=O)c1ccccc1NC(=O)COC(=O)c1ccc(N)c([N+](=O)[O-])c1 returned FBW7 act 0, TEAD-YAP block 0, MITF primary 18 and GPR151 ag 1.
For N#CC1=C(N)N(c2cccc(C(F)(F)F)c2)C2=C(C(=O)CCC2)C1c1ccc2c(c1)OCO2 (stereo not drawn) the results were FBW7 act 0, TEAD-YAP block -5, MITF primary 11, GPR151 ag 5.0*, GPR151 conf act 1 and GPR119 counter 8.
Cc1ccc(S(=O)(=O)/N=C2/NC(=O)/C(=C/c3ccco3)S2)cc1 was read as FBW7 act 0, TEAD-YAP block 1, MITF primary 9 and GPR151 ag 1.
For CN1C(=O)c2cccc(NC(=O)c3ccc4c(c3)CCCC4)c2C1=O the results were FBW7 act 0, TEAD-YAP block 1, MITF primary -10 and GPR151 ag 1.
`Cc1cc(N2C(=O)C3C4CC(c5ccccc5)C(C4)C3C2=O)no1` (stereo not drawn) gave FBW7 act 0, TEAD-YAP block 1, MITF primary -1, GPR151 ag 11*, GPR151 conf act 1 and GPR119 counter -4.
For Cc1nc(NCc2ccccn2)c2cc(C)sc2n1 the results were FBW7 act 0, TEAD-YAP block 12, MITF primary 10 and GPR151 ag 3.
